Shiga toxin inh: Shiga toxin inhibition; Vero cells, Shiga toxin protein synthesis inhibition reporter; inhibition, % at 38.7 µM; actives 9.2% (n = 290,000); AID 2315; in the data active = inhibition mostly above about 28%, no sharp cut-off; inactive = mostly below about 43%; note: 0% is about no effect
Cycloheximide cs: counter-screen for Shiga toxin inhibitors: cycloheximide protein synthesis inhibition. cell reporter, cycloheximide protein synthesis inhibition counterscreen. max response, %. actives 12% (n = 300,000); in the data active = max response mostly above about 13%, no sharp cut-off; inactive = mostly below about 14%; note: read at 38.3 µM for the half of the compounds with a filed dose; 0% is about no effect
Pf growth 48h: inhibits P. falciparum growth in the first generation, 48 h; P. falciparum luciferase growth in erythrocytes, 48 h; Potency, µM (titrated, usually from 28.7 µM), inactives show top-dose activity change, negative = inhibition, usual class: inhibitors; actives 5.9% (n = 310,000); note: potency is the fitted concentration of half-maximal effect; % is set by controls: 0 for no effect and ±100 for the full control effect
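Here the parasites carry a stable luciferase gene and grow inside erythrocytes in Albumax-based RPMI medium with compound for one erythrocytic cycle. Activity is scored as loss of luminescent signal.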
Sm TGR block: inhibitors of Schistosoma mansoni thioredoxin glutathione reductase; Potency, µM (top dose mostly 114 µM), without a hit: at the highest dose activity change, negative = inhibition, most hits filed as inhibitors; actives 3% (n = 360,000); Q962Y6; AID 485364; purified TGR, DTNB reduction, TNB absorbance 405 nm; note: potency is the fitted concentration of half-maximal effect; % is set by controls: 0 for no effect and ±100 for the full control effect; nearly all actives have a fitted effect of over 60% in size
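Kinetic colorimetric format: TGR-catalysed, NADPH-driven DTNB reduction monitored via TNB absorbance. Enzyme dispensed at 20 nM; compound exposure 15 min at room temperature before reaction start.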
Pf growth 96h: inhibits malaria parasite growth, 96 h; P. falciparum luciferase reporter growth, 96 h; Potency, µM (highest dose often 28.7 µM), without a hit: top-dose activity change, negative = inhibition, hits mostly inhibitors; actives 6.9% (n = 320,000); AID 504834; note: potency is the fitted concentration of half-maximal effect; % is set by controls: 0 for no effect and ±100 for the full control effect
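Plates of compound plus infected erythrocytes (2% hematocrit, 0.05% parasitemia final) incubate 96 hours, 37 C, 5% CO2. Detection reagent added; reduced luminescence from the parasites' luciferase reporter flags inhibition.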
NS1 inh: blocks influenza NS1 protein function | Potency, µM (titrated, usually from 46.1 µM), for the others: top-dose activity, positive = more growth | AID 2326 | actives 0.4% (n = 270,000); calls by dose curve; note: potency is the fitted concentration of half-maximal effect; actives are rising curves; nearly all actives have a fitted effect of over 50% in size
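Recovery from NS1-induced slow growth read by OD600 in budding yeast switched to galactose assay medium (pH 6.0, -URA) at 1:100 dilution. Compound 23 nl per well; the matching strain lacking NS1 serves as control.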
An asterisk follows results filed as active; ? = inconclusive; · = no result shown; + = active, no number; [ ] = dose if it differs, or a comment. Shown are actives, neighbours in structure and some others; about 21% of the full set was active somewhere. Unless noted, calls come from the whole dose curve; as a rule, active = well fitted curve in the direction sought with a large enough effect; inconclusive = small, poorly fitted or top-dose-only effect, or another doubt; inactive = no such curve, though single readings can be large; an effect the other way counts as inactive or inconclusive.

SMILES	Shiga toxin inh	Cycloheximide cs	Pf growth 48h	Sm TGR block	Pf growth 96h	NS1 inh
O=C(Nc1ccc(Oc2cccc(C(F)(F)F)c2)nc1)c1ccco1	16	-1	?	-16%	13µM*	-8%
O=C(Nc1ccc(-c2nc3ncccc3o2)cc1)c1ccc([N+](=O)[O-])o1	44	-3	9.3µM*	-13%	-2%	-11%
CCOc1cc2c(cc1OCC)-n1cccc1C(c1ccc(OC)c(O)c1)NC2 (stereo not drawn)	-9	-6	2.9µM*	-9%	5%	3%
COc1cc2c(C(=O)N(C)c3ccc(F)cc3)cn(C)c(=O)c2cc1OC	-2	2	15%	7%	?	-2%
CN(C)c1nc(N2CCN(c3ccc(F)cc3)CC2)c(C#N)c(=O)o1	-7	1	?	7%	26%	13%
Nc1ccc(N=Nc2ccc(N)cc2)cc1	96	33*	331%	-12%	343%	·
CCOCc1c(C(=O)Nc2ccc3nc(N4CCOCC4)sc3c2)oc2ccccc12	·	·	15µM*	-1%	?	·
COC(=O)c1ccc(C(=O)N(Cc2ccccc2)c2ccccc2)cc1	-7	-2	?	-7%	-22%	-78%
O=C(Nc1cccc2cccnc12)c1cccnc1	-8	-1	21%	-1%	·	-8%
CCN(C(=O)c1cccc(S(=O)(=O)N(C)C)c1)C12CC3CC(CC(C3)C1)C2	18	-4	?	-8%	?	-6%
COc1cccc(Cc2nc3ccccc3nc2SCC(=O)Nc2cccc(C)c2)c1	·	·	·	-3%	·	·
COc1cccc(/C=C/C(=O)OCC(=O)c2ccc3c(c2)NC(=O)CO3)c1OC	-13	-1	?	-14%	-8%	1%
COc1ccc(S(=O)(=O)N2CCC(C(=O)N3CCN(c4ccccc4OC)CC3)CC2)cc1	-9	-2	13µM*	-2%	-5%	-11%
CCOc1cc2c(cc1OCC)-n1cccc1C(c1cccc(F)c1)NC2 (stereo not drawn)	-4	-1	13µM*	-7%	9.3µM*	-3%
CCCn1nc(Oc2nc(N(C)C)nc(N(C)C)n2)ccc1=O	-8	9	34%	4%[57.1 µM]	5%	-1%
Cc1sc2nc(CSc3nc4ccccc4s3)[nH]c(=O)c2c1C	80	21*	11%	0%	-8%	·
CC1CC(=O)c2c(cc3c(-c4c(O)cc(O)c5c(O)c6c(cc45)OC(C)CC6=O)c(O)cc(O)c3c2O)O1 (stereo not drawn)	-20	2	0.41µM*	-26%	6%	?
COc1ccc(NC(=O)C2CCN(C(=O)c3sc4nc[nH]c(=O)c4c3C)CC2)cc1Cl	·	·	·	1%	·	·
CCc1cccc(NC(=O)CCc2c(C)nc3c(-c4ccccc4)c(C)nn3c2C)c1	·	·	·	-2%	·	·
CCOc1ccc(NC(=S)NC(=O)/C=C/c2ccc(Br)cc2)c([N+](=O)[O-])c1	-3	-2	5%	1%	17%	-3%
CCC(CC)c1nnc(NC(=O)CS(=O)(=O)c2ccccc2)s1	-10	-4	5%	6%	3%	11%
Cc1ccc(NC(=O)C(=O)NCCCN2CCOCC2)cc1C	·	·	·	1%	·	·
COc1ccc(CCn2c(N)c(C(=O)NCc3ccco3)c3nc4ccccc4nc32)cc1	-4	-1	?	0%	-21%	5%
O=C(/C=C/c1ccccc1)c1c(O)n(CCc2ccccc2)c(=O)[nH]c1=O	-13	1	-2%	-22%	28%	8%
COc1ccc(Cl)cc1NC(=O)C1Cc2cc(S(=O)(=O)N3CCCC3)ccc2N1C(C)=O (stereo not drawn)	-10	4	-21%	0%	?	2%
SMILES	Shiga toxin inh	Cycloheximide cs	Pf growth 48h	Sm TGR block	Pf growth 96h	NS1 inh
COc1ccc2cc(C(=O)OC(C)C)sc(=O)c2c1OC	30*	14*	-18%	1%	33%	-9%
C[C@H]1CN=C(Nc2ccccc2)N1CCC1CCCC1	-4	-2	0%	-10%	0%	-14%
COc1ccc(OC)c2c(N3CC(C)OC(C)C3)cc(C(F)(F)F)nc12 (stereo not drawn)	78*	21*	112%	-4%	0%	-3%
CCCCCn1c2nc3ccccc3nc2c2c(=O)n(CC(C)C)cnc21	-20	-4	·	-26%	2.9µM*	6%
COc1ccc(/C(O)=C2/C(=O)C(=O)N(CCN3CCOCC3)C2c2ccccn2)cc1OC (stereo not drawn)	64*	25*	4%	50µM*	2%	8%
Nc1nc(Cl)cc(NCCc2ccccc2)n1	13	15*	21%	-15%	31%	·
Cc1cccc(NS(=O)(=O)c2cccc(C(=O)NCC(c3ccco3)N3CCCCC3)c2)c1 (stereo not drawn)	·	·	?	-16%	15µM*	·
COc1cccc2cc(CC(=O)c3cc(C)ccc3C)c(=O)oc12	71*	28*	?	-6%	6%	-8%
CCOc1nc(NCc2ccco2)nc(Nc2ccccc2F)n1	+	27*	129%	-19%	?	3%
O=C(COc1ccccc1Br)NC1CCCC1	78*	32*	17%	0%	0%	-3%
O=C(c1ccc(C(F)(F)F)cc1)C1CCCN(C(=O)CCn2cncn2)C1 (stereo not drawn)	6	18	4%	-14%	?	3%
CC(=O)Nc1ccc(Oc2ccc3nc(C)[nH]c3c2)cc1	-3	-1	·	6%	16%	2%
Fc1ccc(NC(=S)N2CCCc3ccccc32)cc1	51*	10	21%	-22%	?	-17%
Cc1nn2c(=O)cc(COC(=O)C(c3ccccc3)c3ccccc3)nc2s1	·	·	·	-5%	·	·
Cc1cccc(-c2noc(CCCOc3ccc(Cl)cc3Cl)n2)c1	16	1	19%	7%	·	-13%
COc1cc(OC)c2c(-c3cccc(/C=C/c4ccc(F)cc4)c3)cc(=O)oc2c1	+	50*	·	·	·	·
CSc1ccc(NC(=O)Nc2ccccc2C(N)=O)cc1	74*	67*	86%	4%	132%	10%
Fc1ccccc1N1CCN(c2nc(-c3cccs3)nc3ccccc23)CC1	2	-2	?	1%	?	9%
CSc1ccc(C(=O)C2CCCN(C(=O)CCCn3cncn3)C2)cc1 (stereo not drawn)	38	11*	-1%	2%	?	?
CCCCN(CCCC)CCNC(=O)Cn1nc(C)n2c(cc3sccc32)c1=O	·	·	·	-1%	·	·
